Results on 13 molecules are retold here after PubChem BioAssay (NCATS).

Test [1] can be described thus: Cellular Toxicity (caspase-3) N2a (AID 665).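 Note: compound exposure lasted 16 h at 37 °C before readout.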 The essentials:
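Caspase-3/7 activation measured as luminescence from Caspase-Glo reagent (1 h, room temperature) after 16 h compound exposure of mouse N2a cells. AC50 values from Hill-equation concentration-response, scaled between DMSO and 10 uM staurosporine.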

Test [2] in a line: Cellular Toxicity (caspase-3) Renal Proximal Tubule (AID 667).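 Note: cells exposed to compound for 16 hours at 37 °C before detection; 0% = DMSO basal and 100% = 10 µM staurosporine.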 The essentials: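 In qHTS format, rat primary proximal tubule cells seeded at 1000 per well are exposed to compounds for 16 hours at 37 °C. An increase in Caspase-Glo 3/7 luminescence indicates caspase activation.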
For test [3], the target named is Cytochrome P450 3A4 (Homo sapiens) (UniProt P08684). In words: qHTS Assay for Inhibitors and Substrates of Cytochrome P450 3A4 (AID 884). For activity change, negative = inhibition: series mostly up to about 57 µM; % is set by controls: 0 for no effect and ±100 for the full control effect. Note: nearly all actives have a fitted effect of over 50% in size. Note: potency is the fitted concentration of half-maximal effect. The essentials:
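Luminescent readout of luciferin produced by CYP3A4 (20 nM) dealkylation of Luciferin-PPXE, 25 uM (its KM). NADPH-driven reaction ran 60 min at RT after 10 min compound preincubation; data scaled to 57 uM ketoconazole as 100% inhibition.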
For orientation: Quantitative high-throughput screening tests each substance at several concentrations.

Test [4] is described as follows: MultiTox-Fluor Cytotoxicity Assay - LYMP1-001 - Dead Cells (AID 946).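 Note: 0% = DMSO and 100% = tetraoctylammonium bromide.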 The essentials:
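LYMP1-001 lymphoblastoid cells (2500/well) treated 16 h at 37 C. Dead-cell protease cleavage of bis-AAF-R110 read at Ex/Em 485/520. Normalized to DMSO and 15 uM tetraoctylammonium bromide; AC50 from Hill fits.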

The nature of test [5]: MultiTox-Fluor Cytotoxicity Assay - LYMP1-001 - Live Cells (AID 947).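 Note: 0% = DMSO only and full inhibition = tetraoctylammonium bromide control.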
Test [6] in a line: Cell Viability - LYMP1-002 - Assay at 16 hr (AID 948).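 Note: 0% = DMSO alone and full effect = 92 µM tetraoctylammonium bromide.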 In a few lines:
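Acute cytotoxicity is scored as a concentration-dependent fall in intracellular ATP in a human lymphoblastoid line (LYMP1-002) after 16 hr compound exposure at 37 C, measured by luciferase luminescence.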

Test [7] is described as follows: MultiTox-Fluor Cytotoxicity Assay - LYMP1-002 - Live Cells (AID 955). Note: % is set by controls: 0 for no effect and ±100 for the full control effect. The essentials:
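After 16 h compound exposure at 37 C, live LYMP1-002 lymphoblastoid cells (2500/well) were quantified by cleavage of cell-permeant GF-AFC substrate, read at 405/510 nm after 60 min. Concentration-response fitted with Hill equation for AC50.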

Test [8] can be described thus: MultiTox-Fluor Cytotoxicity Assay - LYMP1-002 - Dead Cells (AID 960).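 Note: 0% = DMSO and 100% = tetraoctylammonium bromide; nearly all actives have a fitted effect of over 60% in size.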 In a few lines: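 Dead-cell fluorescence (Ex/Em 485/520) after 16 h compound exposure at 37 C of LYMP1-002 lymphoblastoid cells in complete medium; AC50 by Hill equation, with data scaled between DMSO and 15 uM tetraoctylammonium bromide.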
The target of test [9] is Cytochrome P450 3A4 (Homo sapiens) (UniProt P08684). In words: qHTS Assay for Activators of Cytochrome P450 3A4 (AID 885). Note: nearly all actives have a fitted effect of over 65% in size. In a few lines: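 Human CYP3A4 dealkylates Luciferin-PPXE to luciferin, which luciferase detection converts to light. Substrate was at its KM (25uM), buffer 200mM KPO4, reaction 60 min at RT.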
The nature of test [10]: Confirmation and Secondary Assay for Modulators of Hemoglobin Beta Chain Splicing at IVS2 654 locus (AID 910).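 Note: per-well total GFP intensity by laser scanning cytometry after 2-day treatment; % of control where 0% means no effect.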 In a few lines: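 HeLa cells stably carrying EGFP interrupted by mutant beta-globin IVS2-654 intron (CMV-driven) were treated with compound for 2 days at 37C; corrected splicing was scored as total peak GFP intensity per well (488 nm excitation, 500-520 nm emission).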

The nature of test [11]: Confirmation and Secondary Assay for Modulators of Hemoglobin Beta Chain Splicing at IVS2 705 locus (AID 930).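 Note: HeLa cells stably expressing the EGFP-705 splicing reporter; series mostly up to about 46 µM; % of control where 0% means no effect.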 The essentials: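 Restored EGFP fluorescence after 2-day compound exposure reports splicing correction in IVS2-705 EGFP reporter HeLa cells; positive control was 500 nM splice-blocking PNA oligo. Signal measured as well total peak GFP intensity (488 nm excitation).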

For test [12], the target named is Cytochrome P450 2D6 (Homo sapiens) (UniProt P10635). In words: qHTS Assay for Inhibitors and Substrates of Cytochrome P450 2D6 (AID 891).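 Note: luciferin methyl ether substrate demethylated by CYP2D6 with NADPH regeneration; % is set by controls: 0 for no effect and ±100 for the full control effect; nearly all actives have a fitted effect of over 60% in size.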 The essentials: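 Luminescent read-out of luciferin formed by 5 nM human CYP2D6 demethylating 30 uM Luciferin-ME EGE (Km level) over 60 min at room temperature after NADPH regeneration addition. Data normalized to full inhibition by 1.43 uM quinidine.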

A number with no mark means an inactive call. Results filed as inconclusive are left out. Activity calls are given as the source filed them. Calls come from the whole dose curve; as a rule, active = well fitted curve in the direction sought with a large enough effect; inconclusive = small, poorly fitted or top-dose-only effect, or another doubt; inactive = no such curve, though single readings can be large; an effect the other way counts as inactive or inconclusive.

Sequence of Cytochrome P450 3A4 (Homo sapiens) (P08684 whole entry, looked up): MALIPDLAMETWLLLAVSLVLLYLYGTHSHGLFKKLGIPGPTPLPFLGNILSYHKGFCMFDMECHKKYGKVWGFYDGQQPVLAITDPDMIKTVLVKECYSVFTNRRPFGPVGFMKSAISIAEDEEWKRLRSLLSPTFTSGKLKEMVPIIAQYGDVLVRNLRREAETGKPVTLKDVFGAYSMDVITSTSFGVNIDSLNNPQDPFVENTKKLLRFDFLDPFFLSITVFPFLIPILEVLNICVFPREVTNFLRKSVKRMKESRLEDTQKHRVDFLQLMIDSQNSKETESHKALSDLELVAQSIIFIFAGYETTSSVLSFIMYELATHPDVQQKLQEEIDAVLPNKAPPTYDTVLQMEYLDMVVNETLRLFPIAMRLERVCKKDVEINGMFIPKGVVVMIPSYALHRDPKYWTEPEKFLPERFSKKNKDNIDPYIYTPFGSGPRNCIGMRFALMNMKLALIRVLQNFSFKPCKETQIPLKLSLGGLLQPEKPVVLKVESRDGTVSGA
Sequence of Cytochrome P450 2D6 (Homo sapiens) (P10635 whole entry, looked up): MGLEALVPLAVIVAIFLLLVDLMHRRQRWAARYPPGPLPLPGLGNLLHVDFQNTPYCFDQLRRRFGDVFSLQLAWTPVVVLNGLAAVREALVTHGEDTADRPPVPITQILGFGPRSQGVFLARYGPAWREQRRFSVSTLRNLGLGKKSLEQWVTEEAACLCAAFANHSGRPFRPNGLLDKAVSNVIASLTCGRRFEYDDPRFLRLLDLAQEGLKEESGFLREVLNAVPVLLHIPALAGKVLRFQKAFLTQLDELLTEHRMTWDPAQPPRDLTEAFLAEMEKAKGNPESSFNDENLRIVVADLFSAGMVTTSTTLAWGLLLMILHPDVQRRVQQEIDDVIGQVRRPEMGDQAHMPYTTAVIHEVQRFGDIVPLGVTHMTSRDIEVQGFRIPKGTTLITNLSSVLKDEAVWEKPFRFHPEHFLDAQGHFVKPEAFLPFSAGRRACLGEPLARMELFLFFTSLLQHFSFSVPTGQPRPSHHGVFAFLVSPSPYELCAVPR

Consider `CC(C)O`, for which the outcome in test [1], in [2] and in test [5] was inactive. For the same molecule, the Potency result in test [3], in test [4], in test [6], in test [7] and in test [8] was “inactive” each time.

As to `CC/C=C\C/C=C\C/C=C\CCCCCCCC(=O)O`, the molecule was called inactive in test [1] and in test [2]. The Potency in [3] was 15.8 µM (active). Further, the Potency entry in test [9], in [4], in test [6], in test [7] and in test [8] was “inactive” each time.

Turning to `O=P(O)(O)O`, the result in test [1], in test [2] and in test [5] was inactive. The Potency result in test [3], in [4], in test [6], in test [7] and in [8] was “inactive” each time.

`C/C=C/C=C/C(=O)O`: the call in [1], in [2] and in test [5] was inactive. Besides, the Potency result in [3], in [4], in [6], in test [7] and in test [8] was “inactive” throughout.

As for `NC(N)=O`, the outcome in test [1], in test [2] and in [5] was inactive. The Potency result in test [3], in test [10], in test [11], in test [4], in test [6] and in test [7] was “inactive” each time. The Potency entry in test [8] is “inactive”.

Regarding `C[C@H](CCC(=O)O)[C@H]1CC[C@H]2[C@@H]3CC[C@@H]4C[C@H](O)CC[C@]4(C)[C@H]3C[C@H](O)[C@]12C`, the molecule was called inactive in test [1], in [2] and in test [5]. For the same molecule, the Potency result in test [4], in test [6] and in [7] was “inactive” throughout.

Turning to `Cc1ccc(S(=O)(=O)O)cc1C`, the result in [1], in test [2] and in [5] was inactive. The Potency entry in test [3], in test [4], in test [6], in test [7] and in test [8] was “inactive” each time.

Consider `CC1=CC(=O)NS(=O)(=O)O1`, for which the molecule was classed as inactive in test [1], in [2] and in [5]. In addition, the Potency entry in test [3], in test [4], in [6], in test [7] and in test [8] was “inactive” each time.

Regarding `OCC(O)CO`, the molecule was classed as inactive in test [1], in [2] and in [5]. Besides, the Potency entry in test [3], in [4], in test [6], in test [7] and in test [8] was “inactive” each time.

As to `CC(C)(C)CC(C)(C)c1ccc(OCCO)cc1`, the outcome in test [1], in [2] and in test [5] was inactive. In addition, the Potency result in [9], in [4], in [6], in test [7] and in test [8] was “inactive” throughout.

Consider `Cc1c(O)c(=O)ccn1C`, for which the activity change, negative = inhibition in test [3] was -11.6% [at 11.4 µM]. For the same molecule, the Potency result in test [12] is “inactive”.

As for `C[C@H](CCC(=O)O)[C@H]1CC[C@H]2[C@@H]3[C@H](O)C[C@@H]4C[C@H](O)CC[C@]4(C)[C@H]3C[C@H](O)[C@]12C`, the call in test [1], in [2] and in test [5] was inactive. Moreover, the Potency entry in test [4], in test [6], in test [7] and in test [8] was “inactive” each time.

Consider `CC(=O)Oc1cccc(C(=O)O)c1OC(C)=O`, for which the Potency entry in test [3], in [10] and in test [11] was “inactive” each time.
